# Test results: PubChem BioAssay (EPA / NIEHS)
# Results filed as inconclusive are left out. The source made the active and inactive calls. The calls were made as follows: active = hit-call score of the fitted dose curve at least 0.9, where 1 is the maximum; inconclusive = response in the unintended direction; inactive = score below 0.9.
# Read-out: Cytochrome P450 2C19 (Homo sapiens) (UniProt P33261)
# Experiment: CLD_CYP2C19_24hr: CellzDirect (CLD) Gene Expression Assay for xenobiotic metabolism (CYP2C19) at 24 hours (AID 2283687);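 also: activity means mRNA induction above DMSO vehicle baseline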
# Protocol: CLD_24hr is a cell-based, multiplexed-readout assay that uses hepatocyte, a human liver primary cell, with measurements taken at 24 hours after chemical dosing in a 96-well plate.CLD_CYP2C19_24hr is one of 16 assay component(s) measured or calculated from the CLD_24hr assay. It is designed to make measurements of mRNA induction, a form of inducible reporter, as detected with chemiluminescence signals by Quantitative Nuclease Protection Assay (qNPA) technology.Data from the assay component CLD_CYP2C19_24hr was analyzed at the endpoint, CLD_CYP2C19_24hr, in the positive analysis fitting direction relative to DMSO as the negative control and baseline of activity. Using a type of inducible reporter, gain-of-signal activity can be used to understand changes in the reporter gene as they relate to the gene CYP2C19. Furthermore, this assay endpoint can be referred to as a primary readout. To generalize the intended target to other relatable targets, this assay endpoint is annotated to the cyp intended target family, where subfamily is xenobiotic metabolism.
# Human hepatocyte cultures were treated daily for two consecutive days with fresh dosing solutions containing appropriate concentrations of the 320 ToxCast chemicals (chemical identities were blinded to CellzDirect and other ToxCast collaborators), vehicle control (0.2% DMSO), and positive control inducers as summarized in Table 1. Due to the large number of treatment groups and chemicals examined, the ToxCast chemicals were divided into two groups (spanning two independent cultures of hepatocytes from separate donor preparations (Hu778: ToxCast plates 1 and 2; Hu776: ToxCast plates 3 and 4). Each preparation of human hepatocyte cultures was treated with respective vehicle control, medium only control, set of six positive controls/reference chemicals for the five hepatic receptor pathways, and a subset of eight of the ToxCast chemicals (indoxacarb, pyrithiobac-sodium, norflurazon, cyhalofop-butyl, methomyl, thiram, acetochlor, and propiconazole). These replicate data, coupled with internal replicates designed within the blinded ToxCast chemical library, provided additional data to evaluate interindividual differences between hepatocyte preparations and their potential impact on chemical profiles.Cell morphology and integrity were evaluated using phase-contrast microscopy as an indicator of hepatocyte cell health (Tyson & Green, 1987). Cultures for each treatment group (i.e., media, vehicle [0.2% DMSO], positive control inducers [multiple concentrations], and the ToxCast chemicals [multiple concentrations]) were observed and cell morphology was assessed relative to vehicle control cultures at each harvest time point (0, 6, 24, or 48 h). […] Images were evaluated at the conclusion of the study to assess changes in cell integrity and account for the effects of chemical exposure on uncharacteristic changes in concentration-dependent gene expression profiles. The results from these determinations of apparent cytotoxicity were annotated (yes/no) alongside the corresponding qNPA data for reference.At the conclusion of each treatment period, hepatocyte cultures (96-well) were washed with 1 volume of HBSS, lysed by addition of 25 ul ArrayPlate lysis buffer (HTG, Tucson, AZ), and 70 ul/well of Denaturation Oil, denatured by incubation at 95C for 10 min, and frozen at approximately -70C until analysis by nuclease protection assay (qNPA) (Roberts et al., 2007). For qNPA analysis, cell lysates were thawed at 50C for approximately 30 min, qNPA probes were added, and samples were incubated at 95C for 10 min to begin the detection process by denaturing the target RNA, dissociating the duplexes and secondary structure hybridization. At the conclusion of the hybridization period, S1 nuclease reagent was added to each sample to digest all nonprotected nucleotides at 50C for 60-90 min. […]
# Cytochrome P450 2C19 (Homo sapiens), sequence (P33261 whole entry, looked up): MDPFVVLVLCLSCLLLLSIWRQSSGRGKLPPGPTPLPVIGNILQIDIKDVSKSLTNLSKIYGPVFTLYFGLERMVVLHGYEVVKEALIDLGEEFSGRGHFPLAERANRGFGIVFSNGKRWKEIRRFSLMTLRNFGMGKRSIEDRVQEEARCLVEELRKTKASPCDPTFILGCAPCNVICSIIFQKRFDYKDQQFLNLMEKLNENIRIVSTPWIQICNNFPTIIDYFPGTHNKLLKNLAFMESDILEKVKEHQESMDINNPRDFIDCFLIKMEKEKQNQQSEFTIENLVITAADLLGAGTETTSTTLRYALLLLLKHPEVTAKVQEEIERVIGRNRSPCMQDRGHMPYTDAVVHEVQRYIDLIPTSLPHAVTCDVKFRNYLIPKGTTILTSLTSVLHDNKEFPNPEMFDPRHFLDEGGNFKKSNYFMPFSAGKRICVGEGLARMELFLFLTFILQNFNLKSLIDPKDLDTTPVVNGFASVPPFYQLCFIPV
row,SMILES,outcome
1,COc1cc(OC)nc(Sc2cccc(Cl)c2C(=O)O)n1,inactive
2,CSc1nc(NC(C)C)nc(NC(C)C)n1,inactive
3,O=c1ccc(=O)[nH][nH]1,inactive
4,O=C(O)c1cc(Oc2ccc(C(F)(F)F)cc2Cl)ccc1[N+](=O)[O-],inactive
5,CSc1nnc(C(C)(C)C)c(=O)n1N,inactive
6,CC1=NNC(=O)N(/N=C/c2cccnc2)C1,inactive
7,CN(C)C(=O)Nc1cccc(C(F)(F)F)c1,inactive
8,CCNc1nc(Cl)nc(NC(C)(C)C#N)n1,inactive
9,CCCSP(=O)(OCC)Oc1ccc(Br)cc1Cl (stereo not given),inactive
10,CC[C@H](C)[C@H]1O[C@]2(C=C[C@@H]1C)C[C@@H]1C[C@@H](C/C=C(\C)[C@@H](O[C@H]3C[C@H](OC)[C@@H](O[C@H]4C[C@H](OC)[C@@H](NC)[C@H](C)O4)[C@H](C)O3)[C@@H](C)/C=C/C=C3\CO[C@@H]4[C@H](O)C(C)=C[C@@H](C(=O)O1)[C@]34O)O2,inactive
11,CNC(=O)Oc1cccc2c1OC(C)(C)O2,inactive
12,CCOC(=O)COc1cc(-c2nn(C)c(OC(F)F)c2Cl)c(F)cc1Cl,inactive
13,COP(=O)(OC)SCn1c(=O)oc2cc(Cl)cnc21,inactive
14,CN1COCN(Cc2cnc(Cl)s2)C1=N[N+](=O)[O-],inactive
15,CNC(=O)ON=C(C)SC,inactive
16,CC1(C(=O)Nc2ccc(O)c(Cl)c2Cl)CCCCC1,inactive
17,CCc1cnc(C2=NC(C)(C(C)C)C(=O)N2)c(C(=O)O)c1 (stereo not given),inactive
18,CC(C1CC1)C(O)(Cn1cncn1)c1ccc(Cl)cc1 (stereo not given),inactive
19,CCCCOC(=O)c1ccccc1C(=O)O,inactive
20,CCOP(=O)(NC(C)C)Oc1ccc(SC)c(C)c1 (stereo not given),inactive

row,SMILES,outcome
1,CNC(=O)ON=C(SC)C(=O)N(C)C,inactive
2,CC(C)=CC1C(C(=O)OCN2C(=O)C3=C(CCCC3)C2=O)C1(C)C (stereo not given),inactive
3,Cc1nn(-c2cc(NS(C)(=O)=O)c(Cl)cc2Cl)c(=O)n1C(F)F,inactive
4,CCOP(=S)(OCC)Oc1ccc2c(C)c(Cl)c(=O)oc2c1,inactive
5,COc1ccc(C(=CC(=O)N2CCOCC2)c2ccc(Cl)cc2)cc1OC,inactive
6,CCOC(=O)CC(SP(=O)(OC)OC)C(=O)OCC (stereo not given),inactive
7,COc1cccc(C(=O)NN(C(=O)c2cc(C)cc(C)c2)C(C)(C)C)c1C,inactive
8,CN(C)[C@@H]1C(=O)C(C(N)=O)=C(O)[C@@]2(O)C(=O)C3=C(O)c4c(O)cccc4[C@@](C)(O)[C@H]3[C@H](O)[C@@H]12,inactive
9,CC(=NC#N)N(C)Cc1ccc(Cl)nc1,inactive
10,CCCCOC(=O)[C@@H](C)Oc1ccc(Oc2ccc(C#N)cc2F)cc1,inactive
11,CC(C)[C@H](C(=O)O[C@H](C#N)c1cccc(Oc2ccccc2)c1)c1ccc(Cl)cc1,inactive
12,CCc1cccc(C)c1N(C(=O)CCl)C(C)COC (stereo not given),inactive
13,CCOP(=S)(OCC)OC(Cl)C(Cl)(Cl)Cl (stereo not given),inactive
14,CCCCSP(=O)(SCCCC)SCCCC,inactive
15,CC(C)N(C(=O)SCC(Cl)=C(Cl)Cl)C(C)C,inactive
16,CCOP(=S)(OCC)SCCSCC,inactive
17,CON=C(C(=O)OC)c1ccccc1CON=C(C)c1cccc(C(F)(F)F)c1,inactive
18,COP(=O)(OC)OC(Br)C(Cl)(Cl)Br (stereo not given),inactive
19,CCCSP(=O)(OCC)SCCC,inactive
20,CCOP(=S)(Oc1cnc(C(C)(C)C)nc1)OC(C)C (stereo not given),inactive
